TEAD-YAP inh: TEAD-YAP interaction inhibition, primary screen, TEAD-YAP interaction inhibitor project, luminescence, HEK-TIYL cells. TEAD-Gal4/YAP UAS-luciferase luminescence. inhibition, % at 9.12 µM. hit rate 1.4% among 640,000. AID 1259422, 2018; in the data active = inhibition above about 32%;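 note: 0% = median of test compound wells and 100% = reference inhibitor wells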
FBW7 act: FBW7 E3 ligase activators, primary screen, biochemical, AlphaScreen, human; normalized activity (activation), % at 26.1 µM; F-box/WD repeat-containing protein 7 (Homo sapiens), Q969H0; hit rate 0.13% among 650,000; AID 1259310, 2017; AlphaScreen FBW7–phospho-cyclin E peptide binding, activator screen; in the data active = normalized activity above about 1.9%;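 note: purified mutant Fbw7 with reduced substrate affinity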
Target sequence (Q969H0 whole entry, looked up): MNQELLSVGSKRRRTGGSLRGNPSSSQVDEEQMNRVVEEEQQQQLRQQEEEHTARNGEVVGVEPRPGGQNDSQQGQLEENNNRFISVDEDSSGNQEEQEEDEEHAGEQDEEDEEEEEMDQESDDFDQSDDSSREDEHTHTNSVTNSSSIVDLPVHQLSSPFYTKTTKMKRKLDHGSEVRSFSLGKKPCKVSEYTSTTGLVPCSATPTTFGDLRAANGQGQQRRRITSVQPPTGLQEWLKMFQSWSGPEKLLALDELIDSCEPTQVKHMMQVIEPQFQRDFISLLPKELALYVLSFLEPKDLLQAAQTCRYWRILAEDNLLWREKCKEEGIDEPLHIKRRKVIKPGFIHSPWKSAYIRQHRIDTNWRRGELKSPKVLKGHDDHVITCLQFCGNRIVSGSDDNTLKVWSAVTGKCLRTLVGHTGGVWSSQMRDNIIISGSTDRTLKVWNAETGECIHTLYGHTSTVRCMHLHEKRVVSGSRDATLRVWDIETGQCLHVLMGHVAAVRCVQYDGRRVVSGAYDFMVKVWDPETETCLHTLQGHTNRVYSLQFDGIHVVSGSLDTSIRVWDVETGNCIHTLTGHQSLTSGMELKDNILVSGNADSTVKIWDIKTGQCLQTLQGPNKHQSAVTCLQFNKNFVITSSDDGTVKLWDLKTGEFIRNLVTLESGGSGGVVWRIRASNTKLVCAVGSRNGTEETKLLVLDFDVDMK
MITF primary: MITF inhibitors, primary screen, biochemical, AlphaScreen, human; AlphaScreen MITF homodimerization, bead proximity signal; inhibition, % at 2.6 µM; hit rate 0.91% among 650,000; AID 1259374, 2018; in the data active = inhibition above about 50%;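 note: 0% = vehicle wells with protein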
GPR151 ag: activators of human GPR151, primary screen, cell-based, PathHunter beta-arrestin, luminescence; G-protein coupled receptor 151 (Homo sapiens), Q8TDV0; PathHunter beta-arrestin GPR151 cells; activation, % at 11.2 µM; hit rate 1% among 650,000; in the data active = activation above about 4.9%;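 note: 0% = median of compound wells and 100% = cells with positive control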
* marks the source's active call; other numbers are inactive results; ! = not confirmed by another sample. An excerpt weighted towards active compounds, which were near 3.5% of everything screened.

How did Cc1cccc2c(=O)oc(-c3ccccc3Cl)nc12 do in these assays?
TEAD-YAP inh: -8.2; FBW7 act: 0.6; MITF primary: 18.8; GPR151 ag: 0.5

How did COc1ccc(OC)c(/C=C/C(=O)c2ccc(F)cc2)c1 do in these assays?
TEAD-YAP inh: -18.4; FBW7 act: 0.4; MITF primary: 14.0; GPR151 ag: -1.7

How did O=C(NCCOc1ccccc1)c1csc(Nc2ccc(N3CCOCC3)cc2)n1 do in these assays?
TEAD-YAP inh: 39.4*; FBW7 act: -0.1; MITF primary: -127.4; GPR151 ag: 2.5

How did CC[n+]1c(/C=C2\Sc3ccccc3N2C)ccc2ccc(C)cc21 do in these assays?
TEAD-YAP inh: 77.2*; FBW7 act: -0.3; MITF primary: 0.7; GPR151 ag: 0.3

What do the screens show for `CCN1/C(=C\C(C)=O)Sc2ccc3ccccc3c21`?
TEAD-YAP inh: -0.6; FBW7 act: 0.0; MITF primary: 11.4; GPR151 ag: -1.0

What do the screens show for `OC1(c2cccnc2)CCN(CCN2CCCCC2)CC1`?
TEAD-YAP inh: 1.4; FBW7 act: 0.0; MITF primary: -12.0; GPR151 ag: 1.0

Results for CCSc1nc(N)c(C#N)c(CC)c1C#N ?
TEAD-YAP inh: -4.8; FBW7 act: 0.0; MITF primary: 2.0; GPR151 ag: 1.4

Results for CCC(Sc1nc2ccccc2c(=O)n1NC(=O)c1ccc(OC)cc1)C(=O)NCc1cccnc1 (stereo unspecified) ?
TEAD-YAP inh: 79.4*; FBW7 act: -0.1; MITF primary: -5.3; GPR151 ag: 0.6

Results for COC(=O)c1c(N)sc(C(=O)Nc2cccc(Cl)c2)c1C ?
TEAD-YAP inh: 71.7*; FBW7 act: 0.0; MITF primary: -2.4; GPR151 ag: -5.6

How did CCc1c(C#N)c(N)nc(SCC#N)c1C#N do in these assays?
TEAD-YAP inh: -36.9; FBW7 act: 2.3*; MITF primary: -5.5; GPR151 ag: -0.1

What do the screens show for `Oc1ccc(-c2nc(-c3ccc(Br)cc3)no2)cc1`?
TEAD-YAP inh: 49.7*; FBW7 act: 0.0; MITF primary: 1.7; GPR151 ag: -7.9

How did COC(=O)c1ccc(Cl)cc1NC(=O)c1cc(OC)ccc1Br do in these assays?
TEAD-YAP inh: 36.7*; FBW7 act: 0.0; MITF primary: -2.9; GPR151 ag: -1.1

How did C=CCNC(=O)c1c(-c2ccccc2)nc2cc(C)ccn12 do in these assays?
TEAD-YAP inh: 14.1; FBW7 act: 1.9*; MITF primary: 17.0; GPR151 ag: -0.8

Results for Cc1ccc2[nH]c(=O)c(CN(CC3COCCO3)C(=O)Nc3ccccc3Cl)cc2c1 (stereo unspecified) ?
TEAD-YAP inh: 36.6*; FBW7 act: 0.1; MITF primary: 3.2; GPR151 ag: -1.0

What do the screens show for `COc1ccc(NC(=O)c2scc3c2CCCC3)cc1`?
TEAD-YAP inh: 40.3*; FBW7 act: -0.1; MITF primary: -10.2; GPR151 ag: -6.0

How did CNC(=O)c1ccccc1Nc1cc(Nc2ccc(N3CCC(N(C)C)C3)cc2OC)ncc1C#N (stereo unspecified) do in these assays?
TEAD-YAP inh: 44.1*; FBW7 act: -0.1; MITF primary: 8.9; GPR151 ag: -0.6

How did COc1ccc(C2CC(=O)n3c(nc4ccccc43)S2)cc1 (stereo unspecified) do in these assays?
TEAD-YAP inh: 79.8*; FBW7 act: 0.0; MITF primary: -11.0; GPR151 ag: 2.4

How did COC(=O)CSc1nc2sc3c(c2c(=O)n1-c1ccccc1)CCCCC3 do in these assays?
TEAD-YAP inh: 8.1; FBW7 act: 0.0; MITF primary: 5.8; GPR151 ag: -1.2

Results for CCOC(=O)c1c(NC(=O)c2cc(-c3cccs3)on2)sc(C(C)=O)c1C ?
TEAD-YAP inh: -0.9; FBW7 act: -0.2; MITF primary: -9.4; GPR151 ag: 0.1

Results for Cc1ncoc1C(=O)NC1CCCc2c1cnn2-c1ccc(F)cc1F (stereo unspecified) ?
TEAD-YAP inh: 45.4*; FBW7 act: 0.0; MITF primary: 5.8; GPR151 ag: -0.5

What do the screens show for `O=C(c1ccco1)N1CCN(C(=O)N2c3ccccc3Sc3ccccc32)CC1`?
TEAD-YAP inh: 51.0*; FBW7 act: 0.3; MITF primary: 21.9; GPR151 ag: 0.3

How did COCCC(=O)NCC1Cc2c(F)ccc(-c3ccc(C(=O)C4CC4)cc3)c2O1 (stereo unspecified) do in these assays?
TEAD-YAP inh: -25.4; FBW7 act: 0.2; MITF primary: 0.5; GPR151 ag: -1.1

Results for Nc1nc(NCc2cccc(C(F)(F)F)c2)cc(-c2ccccc2)n1 ?
TEAD-YAP inh: 44.5*; FBW7 act: -0.1; MITF primary: 2.1; GPR151 ag: 1.0

Results for O=C(O)CNS(=O)(=O)Cc1ccccc1 ?
TEAD-YAP inh: -1.9; FBW7 act: 0.1; MITF primary: -6.9; GPR151 ag: -1.5

Results for CCN1/C(=C/C=C/c2oc3ccc(Cl)cc3[n+]2CC)Oc2ccc(Cl)cc21 ?
TEAD-YAP inh: 5.9; FBW7 act: -0.1; MITF primary: 1.4; GPR151 ag: -0.1

What do the screens show for `COC(=O)C1=CN(CCc2ccccc2)C=C(C(=O)OC)C1c1ccc2c(c1)OCO2`?
TEAD-YAP inh: -2.8; FBW7 act: 3.2*; MITF primary: 1.7; GPR151 ag: 0.0

What do the screens show for `COc1cc(/C=C2\C(=O)N(c3ccccc3)N=C2C)cc(OC)c1O`?
TEAD-YAP inh: 1.9; FBW7 act: -0.1; MITF primary: 1.2; GPR151 ag: -1.7

What do the screens show for `O=C(O)C1Nc2c(O)cc(Cl)c([N+](=O)[O-])c2C2C=CCC12` (stereo unspecified)?
TEAD-YAP inh: -6.5; FBW7 act: -0.4; MITF primary: 108.0*; GPR151 ag: -0.6

How did CCn1c2ccccc2c2cc(CN3CCN(C(=O)c4cccc(OC)c4OC)CC3)ccc21 do in these assays?
TEAD-YAP inh: -1.6; FBW7 act: -0.2; MITF primary: 18.5; GPR151 ag: 0.7

Results for CCN(CC)Cc1c(C(=O)N/N=C/c2cccc(OC)c2O)nnn1-c1nonc1N ?
TEAD-YAP inh: 13.8; FBW7 act: -0.4; MITF primary: 60.0*; GPR151 ag: -0.7

Results for Brc1ccc(CSc2nc3ccccc3[nH]2)c(Br)c1 ?
TEAD-YAP inh: -12.4; FBW7 act: -0.1; MITF primary: 1.8; GPR151 ag: -0.1

Results for COC(=O)C1(C)NC(c2ccc(O)c(OC)c2)C2C(=O)N(C)C(=O)C21 (stereo unspecified) ?
TEAD-YAP inh: -5.3; FBW7 act: 0.3; MITF primary: 6.3; GPR151 ag: -0.9

How did O=c1oc2cc(O)ccc2cc1-c1nc(-c2cccs2)cs1 do in these assays?
TEAD-YAP inh: 77.3*; FBW7 act: 0.2; MITF primary: -17.9; GPR151 ag: -10.3

How did Cc1ccc(S(=O)(=O)Nc2ccccc2C(=O)Nc2nc3c(C)cccc3s2)cc1 do in these assays?
TEAD-YAP inh: 45.6*; FBW7 act: 0.1; MITF primary: -18.4; GPR151 ag: -0.3

How did O=C1C2ON(c3ccccc3)C(c3ccco3)C2C(=O)N1c1ccc(N2CCOCC2)cc1 (stereo unspecified) do in these assays?
TEAD-YAP inh: 10.2; FBW7 act: 0.4; MITF primary: 16.4; GPR151 ag: -0.6
